Source: PubChem BioAssay (National Center for Advancing Translational Sciences (NCATS))
GCN5L2 inh: qHTS Assay for Inhibitors of GCN5L2; Histone acetyltransferase KAT2A (Homo sapiens), Q92830; GCN5L2 HAT assay, ThioGlo1 CoA-SH fluorescence; Potency, µM (doses to about 58.9 µM), for the others: top-dose activity change, negative = inhibition, usual class: inhibitors; 390,000 compounds, 0.21% hits; AID 504327, 2011; note: potency is the fitted concentration of half-maximal effect
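ThioGlo1-coupled HAT assay: 20nM GCN5L2, 70uM acetyl-CoA, 75uM H3(1-25) peptide, pH 7.5. Fluorescence read at 340/540nm at start and after 20 min at room temperature.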
TrxR1 substrate: qHTS Assay for Substrates of Mammalian Selenoprotein Thioredoxin Reductase 1 (TrxR1): qHTS; Thioredoxin reductase 1, cytoplasmic (Rattus norvegicus), O89049; purified TrxR1 substrate turnover, NADPH consumption readout; Potency, µM (highest dose often 114 µM), inactives show at the highest dose activity change, negative = substrate turnover; 390,000 compounds, 0.01% hits; AID 588456, 2011; note: potency is the fitted concentration of half-maximal effect; nearly all actives have a fitted effect of over 50% in size
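Rat TrxR1, dispensed at 90 nM, was prereduced with 400 uM NADPH (final) for 5 min at ~22 deg C, then incubated with compound 15 min before 400 uM selenite. A first-read NADPH fluorescence drop versus no-compound background flagged substrates.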
GALK inhibitor: qHTS Assay for Inhibitors of Human Galactokinase (GALK) | AID 1868, 2009 | 270,000 compounds, 0.007% hits | Potency, µM (titrated, usually from 57.5 µM), for inactives: top-dose activity change, negative = inhibition, usual class: inhibitors | Purified GALK, Kinase-Glo residual ATP luminescence; note: potency is the fitted concentration of half-maximal effect
Target sequence (P51570 whole entry, looked up): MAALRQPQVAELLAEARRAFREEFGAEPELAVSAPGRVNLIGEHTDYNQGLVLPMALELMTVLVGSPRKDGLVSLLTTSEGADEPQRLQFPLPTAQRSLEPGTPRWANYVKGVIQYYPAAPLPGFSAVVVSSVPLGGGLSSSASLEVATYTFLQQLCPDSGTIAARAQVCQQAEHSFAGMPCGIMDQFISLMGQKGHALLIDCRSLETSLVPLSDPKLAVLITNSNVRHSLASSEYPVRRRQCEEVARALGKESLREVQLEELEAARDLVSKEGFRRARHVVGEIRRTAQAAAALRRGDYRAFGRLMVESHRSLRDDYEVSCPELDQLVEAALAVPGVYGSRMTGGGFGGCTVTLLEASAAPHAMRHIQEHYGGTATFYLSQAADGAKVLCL
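Kinase-Glo Plus luminescence measured ATP left after a 1 h room-temperature reaction. The reaction used 5 nM GALK, 100 uM galactose and 35 uM ATP at pH 8.0 (20 mM HEPES, 5 mM MgCl2, 60 mM NaCl, 1 mM DTT, 0.01% BSA).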
Pin1 inh: qHTS Assay to Find Inhibitors of Pin1; Potency, µM (top dose mostly 115 µM), without a hit: top-dose activity, negative = inhibition, usual class: inhibitors; 390,000 compounds, 0.009% hits; AID 504891, 2011; Peptidyl-prolyl cis-trans isomerase NIMA-interacting 1 (Homo sapiens), Q13526; Pin1 FP peptide displacement, HiFluor488, 10 min; active = well fitted inhibition curve with a large enough effect in the polarisation, with a control signal flat, not every such curve was filed as active; inconclusive = small, poorly fitted or top-dose-only effect, or effect the other way, or a change in a side signal; inactive = no such curve, though single readings can be large or run the other way; the % refers to the polarisation; note: potency is the fitted concentration of half-maximal effect
Target sequence (Q13526 whole entry, looked up): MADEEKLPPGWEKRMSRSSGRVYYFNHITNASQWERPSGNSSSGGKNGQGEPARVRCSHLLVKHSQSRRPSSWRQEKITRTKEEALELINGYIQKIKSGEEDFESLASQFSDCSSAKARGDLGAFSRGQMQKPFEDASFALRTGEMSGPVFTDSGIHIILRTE
TrxR1 inh: qHTS Assay for Inhibitors of Mammalian Selenoprotein Thioredoxin Reductase 1 (TrxR1): qHTS; 390,000 compounds, 1% hits; Potency, µM (highest dose often 114 µM), for the others: at the highest dose activity change, negative = inhibition, usual class: inhibitors; recombinant rTrxR1, NADPH fluorescence consumption, selenite substrate; AID 588453, 2011; note: potency is the fitted concentration of half-maximal effect; nearly all actives have a fitted effect of over 65% in size
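Rat TrxR1 (90 nM in the dispensed reagent) was pre-reduced with 400 uM NADPH for 5 min at room temperature, then incubated with compound for 15 min. After 400 uM selenite was added, NADPH fluorescence (Ex 340/Em 450 nm) was followed for 8 min.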
Giardia kill: Small Molecules that selectively kill Giardia lamblia: qHTS. activity change, % at 7.66 µM, hits read low. Giardia lamblia trophozoite viability. 340,000 compounds, 0.15% hits; in the data active = activity change below about -80%; inconclusive = between about -30% and that limit;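 note: parasites exposed to compound for two days anaerobically before the ATP read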
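Media and compound were dispensed first, then trophozoites at 100 cells/well; plates sat 48 hrs at 37 deg C without oxygen before ATP luminescence reagent was added and read after 15-30 min at room temperature.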
Active calls of the source: *; ? = inconclusive; . = no result given; [ ] = dose if it differs, or a comment. Most compounds without a hit are left out; they make up all but 1.3% or so of the library. Unless noted, calls come from the whole dose curve; as a rule, active = well fitted curve in the direction sought with a large enough effect; inconclusive = small, poorly fitted or top-dose-only effect, or another doubt; inactive = no such curve, though single readings can be large; an effect the other way counts as inactive or inconclusive. % is set by controls: 0 for no effect and ±100 for the full control effect.

SMILES	GCN5L2 inh	TrxR1 substrate	GALK inhibitor	Pin1 inh	TrxR1 inh	Giardia kill
O=C1c2c(O)cc(O)cc2OC(c2ccc(O)c(O)c2)C1O (stereo not given)	-6.7%	4.4%[57.1 µM]	.	.	?	.
Cc1ccc(CNc2ncnc3ccc(-c4ccc5c(c4)OCO5)cc23)o1	.	.	.	24.4%	.	.
C=C(C)[C@@H]1C2=CC(C(=O)OC)=C(C[C@@H](C(=C)C)[C@H]3O[C@H]3C3=C[C@H]1OC3=O)O2	.	-6.7%	.	?	11.2µM*	-11.4
COc1ccc(OC)c(CCNC(=O)c2cc3cccc4c3n2CC(C)S4)c1 (stereo not given)	-2.2%	33.9%	.	8.5%	70.2%	.
CCOc1ccc(C(=O)NN2C(=O)C3C4C=CC(O4)C3C2=O)cc1 (stereo not given)	-2.1%	3.5%	-2.0%	-4.7%	20µM*	1.2
Cc1ccc(CNC(=O)CCS(=O)(=O)c2ccc(Br)s2)o1	-12.7%	7.3%	-1.8%	-2.3%	8.91µM*	-6.9
COCc1cc(=O)[nH]c(SCCS(=O)(=O)c2ccc(Cl)cc2Cl)n1	-8.3%	5.9%	.	1.3%	1.26µM*	12.2
Cc1[nH]c2ccccc2c1C(=O)CNc1ccc(Br)cc1	.	4.7%	.	.	12.4%	.
COc1cccc(-n2ccnc2SCC(=O)Nc2c(C)cc(C)cc2C)c1	-9.2%	0.9%[57.1 µM]	.	5.5%	8.1%[57.1 µM]	.
COC(=O)C1Cc2ccccc2CN1C(=O)CCl (stereo not given)	-7.1%	6.9%[57.1 µM]	0.8%	0.6%	14.1µM*	-21.6
N#CC(C#N)=C1C=CC=CN1/C(=C\c1ccco1)C(=O)c1ccc(Cl)cc1	38.6%	-9.5%	-3.4%	15.7%	0.501µM*	1.9
CC1=CN2C(=N)/C(=C/c3ccco3)C(=O)N=C2S1	-3.1%	-11.2%	3.5%	?	-11.0%	-13.3
Nc1nn(-c2ccccc2)nc1C(=O)OCc1c(F)cccc1Cl	-8.9%	106.1%	.	8.6%	116.4%	.
CCN(CC)S(=O)(=O)c1ccc(OC)c(NC(=O)/C=C/c2ccco2)c1	-24.6%	-4.3%	0.1%	23.7%	17.8µM*	19.0
O=C(NCc1ccco1)c1cccc2c1C(=O)c1ccc(/C=C/c3ccccc3)cc1S2(=O)=O	?	-1.7%[57.1 µM]	.	?	22.4µM*	1.6
O=[S+]1([O-])N=C(Oc2cccnc2)c2ccccc21	.	.	.	2.1%	.	.
O=C(O)c1cccc(-n2cccc2/C=C\[N+](=O)[O-])c1	?	-3.8%[57.1 µM]	0.9%	.	?	7.9
O=[N+]([O-])c1ccc(S(=O)(=O)Nc2nnc(C(F)(F)F)s2)cc1	?	-13.0%	-2.8%	-11.3%	6.31µM*	-15.8
Nc1c(N=Nc2ccc(-c3ccc(N=Nc4cc(S(=O)(=O)O)c5ccccc5c4N)cc3)cc2)cc(S(=O)(=O)O)c2ccccc12	2.24µM*	.	.	.	.	.
CN(C(=O)c1cccc(NC(=O)c2cccs2)c1)c1ccccc1	-4.7%	-13.4%	-1.3%	-6.3%	-9.9%	2.6
CCOc1ccccc1NC(=O)Cn1cnc2onc(-c3ccc(F)cc3)c2c1=O	-4.3%	-1.4%	.	3.5%	14.2%	.
Cc1ccccc1CS(=O)(=O)c1ccc(C(=O)N2CCOCC2)cc1[N+](=O)[O-]	-3.6%	5.4%	-1.1%	-7.1%	2.5%	-22.3
N=c1c2c(ccn1CCc1ccccc1)Oc1ccc3ccccc3c1C2c1ccccc1 (stereo not given)	.	.	.	26.8%	.	.
Cc1ccc(C(=O)c2cn(Cc3ccccc3C)c3nc(C)ccc3c2=O)cc1	-3.3%	-1.3%	.	76.5%	11.6%	.
C/C=C\C=C/C(=O)Nc1cccc(C2=NOC3(C2)C[C@H](C(N)=O)N(C(=O)Cc2ccc([N+](=O)[O-])cc2)C3)c1 (stereo not given in full)	0.2%	8.4%[57.1 µM]	1.8%	?	7.94µM*	9.3
SMILES	GCN5L2 inh	TrxR1 substrate	GALK inhibitor	Pin1 inh	TrxR1 inh	Giardia kill
O=[N+]([O-])c1nn(-c2ccc3c(c2)OCCO3)n(O)c1=NC1CCCCC1	-1.9%	0.8%[57.1 µM]	-1.3%	?	-5.7%[57.1 µM]	-84.2*
CC(C)(C)n1ncc2c(=O)n(Cc3ccccc3-c3ccccc3)cnc21	.	-2.1%	.	.	11.2%	.
CCn1cc(/C=C(\NC(=O)c2ccccc2Cl)C(=O)N2CCOCC2)c2ccccc21	-6.1%	-3.6%[57.1 µM]	6.4%	-0.5%	-2.5%[57.1 µM]	9.7
COc1cc(-c2nc3sccn3c2Nc2c(C)cccc2C)ccc1O	2.0%	-5.4%	.	?	15.8µM*	.
Cc1cccc(C=Nc2ccc3c4c(cccc24)CC3)c1O	20µM*	44.1%	0.6%	1.1%	-21.2%	2.5
CCCCN(CCCC)c1nc2ccccc2nc1C(C#N)C(=O)NCCCOC (stereo not given)	-15.4%	3.5%	3.8%	-0.9%	39.8µM*	20.4
CCS(=O)(=O)c1ncc(Cl)c(C(=O)N2CCN(c3cccc(Cl)c3)CC2)n1	-5.3%	-1.0%	.	21.1%	0.398µM*	.
Cc1oc(-c2ccc(Cl)cc2)nc1CS(=O)CC(=O)NC1CC1 (stereo not given)	-21.4%	-4.3%	1.7%	-4.6%	3.4%	3.9
COc1ccc(-n2nc([N+](=O)[O-])c(=NCCc3ccc(Cl)cc3)n2O)cc1	-3.2%	10.0%	.	?	13.0%	-84.1*
O=C(N/N=C/c1ccc(N2CCOCC2)o1)c1cccc(C(F)(F)F)c1	-7.1%	-9.6%	-0.8%	72.6%	7.08µM*	-4.5
Cc1cc(C)c2c(c1)NC(C(=O)O)C1CC=CC21 (stereo not given)	28.2µM*	1.7%	6.7%	?	3.98µM*	-15.9
CC(C)(C)OC(=O)Cc1nnc(-c2nc3ccccc3[nH]2)s1	.	.	.	8.9%	.	.
CC(=O)Nc1cc([N+](=O)[O-])cc(NC(C)=O)c1NC(C)=O	.	-5.9%	.	.	2.5%	.
CC1=C(C(=O)OCc2ccccc2)N2C(=O)[C@@H](NC(=O)OCc3ccccc3)[C@H]2SC1	.	3.1%	.	.	2.5%	.
O=C1/C(=C/N(C(=O)c2ccco2)c2ccc(Cl)cc2)Sc2ccccc21	-3.7%	-7.2%	4.7%	14.6%	39.8µM*	-1.3
O=C1CC(=O)N(Cc2ccco2)C(=O)N1	-17.1%	5.6%	2.0%	?	?	-2.3
Cc1ccc(-n2ncc3c(NCCc4ccccc4)ncnc32)cc1	-0.7%	1.5%[57.1 µM]	.	-4.3%	7.8%[57.1 µM]	.
COC(=O)c1c(S(C)(=O)=O)nc(-c2ccccc2)[nH]c1=O	-1.1%	-0.6%	-2.0%	-3.1%	39.8µM*	7.6
Cc1c(NS(=O)(=O)c2ccccc2)cc(Cl)c(O)c1C	-6.8%	7.7%	-2.1%	1.3%	25.1µM*	10.2
CNC(=O)c1c(C)[nH]c(=S)c(C#N)c1-c1ccco1	-15.9%	1.3%	-0.3%	?	12.6µM*	14.5
